Compound activity from PubChem.
TbPYK inhibitor: qHTS of Trypanosoma Brucei Inhibitors | pyruvate kinase (Trypanosoma brucei), Q57TT1 | TbPYK enzyme, Kinase-Glo Plus ATP luminescence, 45 min | Potency, µM (titrated, usually from 76.8 µM), for the others: at the highest dose activity, negative = inhibition, actives largely listed as inhibitors | 0.12% of 410,000 active | AID 624173, 2012; note: nearly all actives have a fitted effect of over 50% in size
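Activity of T. brucei pyruvate kinase was followed by Kinase-Glo Plus luminescence after the enzyme reacted 45 min at room temperature with 130 uM ADP (final) and substrate. Test compounds were added before ADP at multiple concentrations.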
Giardia FBPA inh: qHTS Assay for Inhibitors of Fructose-1,6-bisphosphate Aldolase from Giardia Lamblia. A8B2U2. Potency, µM (series often up to 59.6 µM), inactives show at the top dose activity, negative = inhibition, usual class: inhibitors. AID 2451, 2010. 0.71% of 290,000 active. purified Giardia FBPA; note: nearly all actives have a fitted effect of over 55% in size
Target sequence (A8B2U2 whole entry, looked up): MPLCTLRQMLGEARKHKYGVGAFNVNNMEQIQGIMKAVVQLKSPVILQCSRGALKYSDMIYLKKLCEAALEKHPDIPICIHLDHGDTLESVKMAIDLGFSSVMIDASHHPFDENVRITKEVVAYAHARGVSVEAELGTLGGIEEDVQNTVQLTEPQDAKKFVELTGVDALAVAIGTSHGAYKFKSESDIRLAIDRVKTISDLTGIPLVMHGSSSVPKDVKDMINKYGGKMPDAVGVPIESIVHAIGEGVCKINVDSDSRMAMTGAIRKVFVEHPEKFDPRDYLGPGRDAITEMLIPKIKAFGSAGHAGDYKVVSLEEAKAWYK
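40 nM FBPA preincubated 10 min at RT with compound (up to 57.5 uM final), then substrate plus GAPDH/TPI/NAD/arsenate coupling and diaphorase/resazurin added. Fluorescence read after 20 min at RT, 525/598 nm.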
RE007 growth inh: qHTS Assay for Inhibitors of the HIV-1 protein Vpr | S. pombe RE007 Vpr strain, BacTiter-Glo ATP luminescence, 24 h | Potency, µM (doses to about 92.2 µM), for inactives: at the highest dose activity change, negative = less growth, most hits filed as inhibitors | 0.21% of 360,000 active; active = well fitted falling curve with a large enough effect; inconclusive = small, poorly fitted or top-dose-only effect; inactive = no such curve, though single readings can be large or run the other way; note: nearly all actives have a fitted effect of over 50% in size
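Fission yeast strain RE007, carrying one chromosomally integrated HIV-1 vpr copy, was seeded at OD 0.01 in PMG+AL medium with 23 nL pinned compound. After 24 h at 30 °C and 99% humidity, viability was read by BacTiter-Glo luminescence.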
LmPK inhibitor: qHTS Assay for Inhibitors of Leishmania Mexicana Pyruvate Kinase (LmPK). purified LmPK, Kinase-Glo ATP luminescence, 1 h. AID 1721, 2009. Q27686. Potency, µM (series often up to 57.5 µM), inactives show at the top dose activity change, negative = inhibition, actives largely listed as inhibitors. 0.37% of 290,000 active
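0.1 nM LmPK, 0.5 mM PEP, 0.1 mM ADP; 50 mM imidazole pH 7.2, 7 mM MgCl2, 50 mM KCl; 1 h RT. Kinase-Glo luminescence readout, normalized to no-enzyme (full inhibition) and uninhibited wells.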
* hit, by the source's call; ? = inconclusive; nt = not tested or not shown; ! = a repeat was not active; [ ] = another dose, or the depositor's remark. Only some compounds are listed: those with a hit (about 0.95% of all), similar ones and a draw of the others. Unless noted, calls come from the whole dose curve; as a rule, active = well fitted curve in the direction sought with a large enough effect; inconclusive = small, poorly fitted or top-dose-only effect, or another doubt; inactive = no such curve, though single readings can be large; an effect the other way counts as inactive or inconclusive. % is set by controls: 0 for no effect and ±100 for the full control effect; potency is the fitted concentration of half-maximal effect.

SMILES | TbPYK inhibitor | Giardia FBPA inh | RE007 growth inh | LmPK inhibitor
Cc1nc(-c2ccc([N+](=O)[O-])cc2)sc1C(=O)O | -10% | 9% | -24% | 16µM*
CC(=NNC(N)=O)C1=C(O)C(C(C)C)NC1=O (stereo unspecified) | -5% | nt | -3% | nt
COC(=O)c1cccc(-c2ccc(C(c3c(C)[nH][nH]c3=O)c3c(C)[nH][nH]c3=O)o2)c1 | -11% | 14µM* | -6% | -4%
CCOC(=O)C1=C(Cc2ccc(F)cc2)C(=O)c2ccccc2C1=O | ? | 1.8µM* | ? | ?
O=C(OCn1ncc(Cl)c(Cl)c1=O)c1ccc(C(F)(F)F)cc1 | 10% | 6% | -9% | 1%
Cc1nn(C)c(C(=O)N2CCOCC2)c1Cl | -5% | 16% | 0% | -5%
Cn1c(-c2c(N)n(CCc3ccccc3)c3nc4ccccc4nc23)nc2ccccc21 | -5% | 13% | ? | 8%
N/C(=N\OC(=O)c1ccc(Br)o1)c1ccccn1 | -21% | -2% | ? | 13µM*
CC(=O)N1CCN(c2ccc([N+](=O)[O-])cc2C=C2C(=O)NC(=O)NC2=O)CC1 | -18% | -11% | 27% | 3%
Cc1cc(=O)n(Cc2ccc(Cl)cc2)c2c1c(C)nn2-c1ccccc1 | 1% | nt | nt | nt
O=C(Nc1ccc2c(c1)OCO2)c1ccc(Br)o1 | -4% | -10% | 9% | 22µM*
CCC1(Cc2ccc(N)cc2)CCC(=O)NC1=O (stereo unspecified) | 0%[157 µM] | nt | nt | nt
C=CCNC(=S)NNC(=O)c1cccn(Cc2ccc(Cl)cc2Cl)c1=O | 11µM* | 8% | -4% | 3%
Clc1nssc1=Nc1ccccc1 | ? | ? | ? | -17%
O=[N+]([O-])c1cnc(Sc2ccncn2)s1 | -1% | -5% | 1µM* | 4%
COc1ccc(-c2n[nH]c(=S)n2-c2cc(OC)ccc2OC)cc1 | 2.8µM* | 0% | 6% | 3.5µM*
CCOC(=O)c1cnc(Nc2nc3ccccc3o2)nc1C | ? | -1% | -9% | 14µM*
O=c1[nH]c2ccccc2c(O)c1O | ? | 4µM* | -4% | -24%
CCCCCOC(=O)Nc1nc(=O)n(C2O[C@H](C)[C@@H](O)[C@@H]2O)cc1F (stereo partly specified) | -22% | nt | nt | nt
CC(C)(C)c1cc(C(=O)CCN2CCOCC2)cc(C(C)(C)C)c1O | 5% | -7% | 8% | 0%
Cc1nn(C(=O)c2c(F)cccc2F)c(C)c1S(=O)(=O)N1CCCCCC1 | -2% | nt | nt | nt
O=c1c2ccc(F)cc2sn1-c1ccccc1 | 10µM* | nt | -70% | nt
Cn1c(-c2c(N)n(C3CCCC3)c3nc4ccccc4nc23)nc2ccccc21 | -9% | 26% | 7.1µM* | 2%
CC(C1CC2CCC1C2)n1c(-c2ccco2)n[nH]c1=S (stereo unspecified) | ? | -15% | 12% | 13µM*
OC[C@@H]1CN(CCN2CCOCC2)C[C@H](n2cnc3c(NCc4ccc(F)cc4)ncnc32)O1 | 7% | nt | -8% | nt
SMILES | TbPYK inhibitor | Giardia FBPA inh | RE007 growth inh | LmPK inhibitor
Cc1c([N+](=O)[O-])c(C(=O)Nc2ccc3c(c2)OCCO3)nn1C | ? | 4% | -9% | 14µM*
Clc1ccccc1Nc1nnc(-c2ccncc2)s1 | ? | 0% | 32µM* | 4.5µM*
CCOC(=O)OCC1OC(C#Cc2ccc(C(C)(C)C)cc2)C=CC1OC(=O)OCC (stereo unspecified) | nt | 2%[12.9 µM] | nt | nt
N#C/C(=C(/O)c1ccc(Cl)cc1)c1nc2ccccc2[nH]1 | -4% | 5% | 0% | -3%
CC(=O)Nc1ccc(NC(=O)CSc2nc(N)c(NC(=O)c3ccco3)c(=O)[nH]2)cc1 | -2% | nt | 1% | 1%
FC(F)(F)c1ccc(Cl)c(Nc2nnc(-c3ccncc3)s2)c1 | -9% | nt | 2% | nt
O=C(O)/C=C(/CC(=O)O)C(=O)O | -2% | nt | nt | nt
COc1ccc(-n2c(=O)cnc3cnc(Oc4cccc(Cl)c4)nc32)cc1 | -1% | -4% | nt | nt
CCN(CC)C(=O)Cn1cc(SCC(=O)NC2CCCCC2)c2ccccc21 | -3% | nt | -17% | nt
Cc1ccn2cc(C(=O)N3CCN(c4cnn(-c5ccccc5)c(=O)c4Cl)CC3)nc2c1 | 2% | nt | 7% | nt
CCOc1ccc(N2C(=O)CC(Sc3n[nH]c(-c4ccccc4)n3)C2=O)cc1 (stereo unspecified) | -29% | -24% | ? | 17%
CC(=O)O[C@@]12CO[C@@H]1C[C@H](O)[C@@]1(C)C(=O)[C@H](O)C3=C(C)[C@@H](OC(=O)C(O)[C@@H](NC(=O)OC(C)(C)C)c4ccccc4)C[C@@](O)([C@@H](OC(=O)c4ccccc4)[C@H]21)C3(C)C (stereo partly specified) | 4% | nt | nt | nt
COc1cc(C)c(C(=O)Oc2cc(C)c(C(=O)O)c(O)c2)c(O)c1 | -1% | 11% | 11% | 9%
Cc1ccc(C)c(-n2c(-c3csc(C)c3C)n[nH]c2=S)c1 | ? | 11% | 5% | 7.1µM*
S=c1[nH]nc(-c2cc(-c3ccco3)[nH]n2)n1-c1ccccc1 | ? | -9% | 22% | 13µM*
Cc1ccc2c(c1)/C(=N/OS(=O)(=O)c1ccccc1)CCS2 | -14% | nt | -3% | nt
CC(CNc1nc2ccccc2n2cnnc12)c1ccccc1 (stereo unspecified) | -10% | -10% | -9% | 6%
c1cc2c(cc1C1=NNC(=NC3CC3)SC1)OCCO2 | ? | 5% | ? | 11µM*
Cn1c2ccccc2c2ccc3c(c21)C(=O)C=CC3=O | 22µM* | nt | -5% | nt
CCN1CCN(C2=C(NS(=O)(=O)c3ccc(NC(C)=O)cc3)C(=O)c3ccccc3C2=O)CC1 | -7% | nt | -17% | -8%
Cc1ccccc1NC(=S)Nc1cccc2cnccc12 | -11% | 2µM* | -16% | 5%
Cc1ccsc1-c1n[nH]c(=S)n1C1CCCCC1 | 3.2µM* | -7% | 2% | 8.9µM*
CCOc1ccc(N2C(=O)CC(N)C2=O)cc1 (stereo unspecified) | -5% | 1% | 7.1µM* | -2%
CC1CCCCC1n1c(-c2cccnc2)n[nH]c1=S (stereo unspecified) | 11µM* | -6% | 9% | 20µM*
O=c1c(=NNc2ccccc2Cl)c(=O)c2ccccc12 | -12% | -5% | 6% | 16µM*
SMILES | TbPYK inhibitor | Giardia FBPA inh | RE007 growth inh | LmPK inhibitor
Cc1ccc(-c2nc(C)c(C(=O)O)s2)cc1 | -12% | 11% | 12% | ?
Cn1c(=O)c(-c2ccc(F)cc2)nc2cnc(Nc3ccccc3)nc21 | nt | 0% | nt | nt
C(=N\Nc1nc2ccccc2s1)/c1ccccn1 | -16% | ? | 14µM* | ?
CC(=O)Nc1cc(O)cc(O)c1 | -1% | 1% | 7% | 1%
CCS(=O)(=O)c1ccc2oc(Nc3ccccc3Br)nc2c1 | 1% | 15% | -16% | 16µM*
Cc1[nH]n(-c2ccc([N+](=O)[O-])cc2)c(=O)c1C=NCCN1CCN(C(=O)c2ccc(F)cc2)CC1 | 3% | 3% | -11% | -21%
Clc1ccc(N=c2ssnc2Cl)cc1 | 25µM* | ? | ? | 0%
CC1=C(O)C(=O)C(C2=C(O)C(=O)C(C)=C(O)C2=O)=C(O)C1=O | 2% | nt | -15% | nt
COc1ccc(-c2cc3nc4n(c(=O)c3s2)CCC4)cc1 | -3% | 1% | -12% | 7.1µM*
COc1ccc(C2NC(=S)N3C(c4ccc(OC)c(OC)c4)NC(=S)N23)cc1OC (stereo unspecified) | -5% | nt | nt | nt
